This is a sample that favours compounds with a hit; in the whole collection about 8.3% have one here.
MCF10A rereplic: inducers of DNA re-replication in MCF 10A breast cells; Potency, µM (series often up to 46.1 µM), without a hit: at the highest dose activity, positive = re-replication, most hits filed as activators; MCF 10A DNA re-replication, Hoechst nuclear intensity, 48 h; 350,000 tested, 2.9% active; further: potency means the concentration at half of the fitted maximal effect; % of control where 0% means no effect; nearly all actives have a fitted effect of over 50% in size
RORg inh: inhibitors of mouse ROR gamma transcriptional activity; P51450; Drosophila S2 Gal4-RORgamma UAS-luciferase reporter, 20 h; Potency, µM (top dose mostly 53.6 µM), without a hit: top-dose activity change, negative = inhibition, usual class: inhibitors; 310,000 tested, 5.4% active; AID 2551; further: potency means the concentration at half of the fitted maximal effect; on the % scale 0 is the no-effect control and ±100 the full control effect; nearly all actives have a fitted effect of over 60% in size
Target sequence (P51450 whole entry, looked up, the tested form may be a part): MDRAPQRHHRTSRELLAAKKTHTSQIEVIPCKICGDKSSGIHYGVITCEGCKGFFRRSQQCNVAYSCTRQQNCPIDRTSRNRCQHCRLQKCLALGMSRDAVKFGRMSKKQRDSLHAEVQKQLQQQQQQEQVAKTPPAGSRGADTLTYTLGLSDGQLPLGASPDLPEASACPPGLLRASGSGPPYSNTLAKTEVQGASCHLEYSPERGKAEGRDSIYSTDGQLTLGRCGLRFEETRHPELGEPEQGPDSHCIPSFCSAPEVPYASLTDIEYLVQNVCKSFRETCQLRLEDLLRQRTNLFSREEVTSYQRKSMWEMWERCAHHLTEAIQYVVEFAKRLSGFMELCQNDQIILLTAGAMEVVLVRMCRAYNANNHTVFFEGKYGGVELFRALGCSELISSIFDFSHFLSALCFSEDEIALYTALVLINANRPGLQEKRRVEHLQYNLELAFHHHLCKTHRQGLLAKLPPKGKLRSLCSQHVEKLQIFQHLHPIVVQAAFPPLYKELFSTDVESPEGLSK
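Luciferase reporter read in Schneider cells carrying Gal4-RORγ (mouse) and UAS-Photinus luciferase; cells given compound 1 h before 700 uM copper sulfate induction, then incubated 20 h at ambient temperature.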
SW480 rerep: DNA re-replication induction in SW480 cells; SW480 DNA re-replication, Hoechst DNA content imaging, 48 h; Potency, µM (doses to about 46.1 µM), inactives show at the top dose re-replication activation, usual class: activators; 340,000 tested, 1.8% active; AID 624297; further: potency means the concentration at half of the fitted maximal effect; % of control where 0% means no effect; nearly all actives have a fitted effect of over 55% in size
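Compounds, transferred as 23 nL by pin tool, were incubated with cells for 48 hr; DNA content per nucleus was then quantified by Hoechst staining and fluorescence plate imaging.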
Gal4-VP16 FLuc: Gal4-VP16 reporter inhibition counter-screen | 310,000 tested, 3.5% active | Potency, µM (titrated, usually from 53.6 µM), for the others: at the highest dose activity, negative = inhibition, most hits filed as inhibitors | Drosophila S2 Gal4-VP16 UAS-luciferase, luminescence, 20 h;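 further: Gal4-VP16 expression switched on by copper sulfate through the metallothionein promoter; potency means the concentration at half of the fitted maximal effect; on the % scale 0 is the no-effect control and ±100 the full control effect; nearly all actives have a fitted effect of over 50% in size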
Giardia kill: kills Giardia lamblia. Giardia lamblia trophozoite viability. 340,000 tested, 0.15% active. activity change, % at 7.66 µM, hits read low; in the data active means activity change below about -80%; inconclusive means between about -30% and that limit;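 further: parasites exposed to compound for two days anaerobically before the ATP read; on the % scale 0 is the no-effect control and ±100 the full control effect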
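Each well holds 100 Giardia trophozoites and compound. After two days (48 hrs) at 37 deg C in anaerobic conditions, ATP is quantified by luminescence.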
BCR signal inh: inhibitors of chronic active B-cell receptor signaling | ABC-DLBCL IkBa-CBG/CBR reporter, luminescence ratio, 4 h | Potency, µM (top dose mostly 46.1 µM), for the others: top-dose activity change, negative = inhibition, most hits filed as inhibitors | 340,000 tested, 0.05% active | AID 493014; active means well fitted inhibition curve with a large enough effect in the signal ratio, with a control signal flat, not every such curve was filed as active; inconclusive means small, poorly fitted or top-dose-only effect, or effect the other way, or a change in a side signal; the % refers to the signal ratio;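 further: potency means the concentration at half of the fitted maximal effect; plate controls were basal doxycycline-induced cells for no effect and cells given 10 µM MG132 for full effect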
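Concentration-response series (up to 46 uM) were applied to TMD8 dual-reporter cells for 4 h at 37C with doxycycline. Green/red ratio, after filter-overlap correction, defined %Activity; red signal alone was normalised to basal cells and zero luminescence.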
Starred values were filed as active, the others as inactive; [ ] = dose if it differs, or a comment. Unless noted, the call rests on the fitted dose curve; in most records, active means well fitted curve in the direction sought with a large enough effect; inconclusive means small, poorly fitted or top-dose-only effect, or another doubt; inactive means no such curve, though single readings can be large; an effect the other way counts as inactive or inconclusive.

O=C(N/N=C/c1ccc(Br)s1)c1ccccc1[N+](=O)[O-] was read as MCF10A rereplic 2%, RORg inh 2.5µM*, SW480 rerep 7%, Gal4-VP16 FLuc 6.3µM*, Giardia kill -3 and BCR signal inh inconclusive.
Screening Cc1ccc2nc(N(CCN(C)C)C(=O)/C=C/c3cccs3)sc2c1 returned MCF10A rereplic 26µM*, RORg inh -9%, SW480 rerep inconclusive, Gal4-VP16 FLuc inconclusive, Giardia kill -1 and BCR signal inh -10%.
For Cc1ccc(-c2ccccc2NC(=O)CCl)o1 the results were MCF10A rereplic inconclusive, RORg inh 48%, SW480 rerep 11%, Gal4-VP16 FLuc -1%, Giardia kill -16 and BCR signal inh inconclusive.
Cc1nc2ccccc2nc1OCc1cccc([N+](=O)[O-])c1 was read as MCF10A rereplic -1%, RORg inh 2%, SW480 rerep -3%, Gal4-VP16 FLuc -12%, Giardia kill 2 and BCR signal inh 1%.
`COc1cc(C(=S)N2CCCC2)cc(OC)c1OC` gave MCF10A rereplic 3.7µM*, RORg inh -22%, SW480 rerep -20%, Gal4-VP16 FLuc -23%, Giardia kill 0 and BCR signal inh 2%.
For Cn1c(=O)c(/C=C/c2ccc(F)cc2)nc2ccccc21 the results were MCF10A rereplic inconclusive, RORg inh 13%, SW480 rerep 12µM*, Gal4-VP16 FLuc -4%, Giardia kill -9 and BCR signal inh -23%.
`S=c1[nH]c2ccccc2s1` gave RORg inh 7.9µM* and Gal4-VP16 FLuc 10µM*.
Screening COC(=O)c1ccc(NC(=O)CNC(=O)C2CCCCC2)cc1 returned MCF10A rereplic inconclusive, RORg inh 15%, SW480 rerep inconclusive, Gal4-VP16 FLuc 1%, Giardia kill 8 and BCR signal inh 0%.
COc1ccc(OC)c(NC(=S)N2CCC(C(O)(c3ccccc3)c3ccccc3)CC2)c1 was read as MCF10A rereplic -14%, RORg inh 16µM*, SW480 rerep -4%, Gal4-VP16 FLuc inconclusive, Giardia kill -3 and BCR signal inh 17%.
For CC(=O)C1=C(O)C(=O)N(c2ccccn2)C1c1ccccc1[N+](=O)[O-] (configuration not stated) the results were MCF10A rereplic inconclusive, RORg inh -36%, SW480 rerep 21µM*, Gal4-VP16 FLuc -11%, Giardia kill 6 and BCR signal inh 0%.
Screening CC(C)c1ccc(/C=C2\SC(=O)N(CC(=O)NC3CCS(=O)(=O)C3)C2=O)cc1 (configuration not stated) returned MCF10A rereplic 1%, RORg inh inconclusive, SW480 rerep -9%, Gal4-VP16 FLuc 7.1µM*, Giardia kill -8 and BCR signal inh inconclusive.
COc1ccccc1-n1cnc(N)c1C(=O)c1ccccc1 was read as MCF10A rereplic inconclusive, RORg inh 3%, SW480 rerep 15µM*, Gal4-VP16 FLuc 2%, Giardia kill -7 and BCR signal inh -6%.
`O=C(NCc1ccccc1)C1CCCN(S(=O)(=O)c2ccc(F)cc2)C1` (configuration not stated) gave MCF10A rereplic -5%, RORg inh 10%, SW480 rerep -16%, Gal4-VP16 FLuc -2%, Giardia kill 7 and BCR signal inh 0%.
`CCOc1cccc(/C=N/NC(=O)c2cc(-c3cccn3C)n[nH]2)c1O` gave MCF10A rereplic inconclusive, RORg inh 2.8µM*, SW480 rerep inconclusive, Gal4-VP16 FLuc 5µM*, Giardia kill -9 and BCR signal inh -12%.
`O=C(c1ccccc1)[C@@H]1[C@@H]2C(=O)N(c3ccc(F)cc3)C(=O)[C@@H]2C2CCCN21` (some centres not stated) gave MCF10A rereplic inconclusive, RORg inh inconclusive, SW480 rerep inconclusive, Gal4-VP16 FLuc inconclusive, Giardia kill -17 and BCR signal inh inconclusive.
COc1ccc(-n2c(=S)[nH]c3ccccc3c2=S)cc1 was read as MCF10A rereplic 13%, RORg inh 0.5µM*, SW480 rerep 5%, Gal4-VP16 FLuc 0.71µM*, Giardia kill -3 and BCR signal inh -5%.
